Drawing on PubChem BioAssay AID2012 (Sanford-Burnham Center for Chemical Genomics, 2009), this text covers inhibition for 48 compounds.

The campaign covered roughly 290,000 compounds. About 2,700 (0.93%) were called active. The rule behind the calls is not given here. Only a selection was taken, and actives are over-represented in it overall.

The target in this assay is Eukaryotic translation initiation factor 4H (Homo sapiens) (UniProt Q15056). Nature of the assay: human eIF4H binding inhibitors, primary screen, translation initiation inhibitor project, biochemical, uHTS, fluorescence polarization (AID 2012).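 Note: calls also rest on retests at 20 µM and on dose response follow-up.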 The following applies: eIF4H fluorescence polarization binding assay, stronger effect = higher value. (In fluorescence polarisation assays a small probe gives low polarisation when free and higher when bound to something large.)

Regarding `COc1ccc(-c2nonc2NC(=O)c2oc3ccc(F)cc3c2C)cc1OC`, the inhibition (at 35 µM) is -3.8% (inactive).
The same measure, in the same setting: for `O=C(CC12CC3CC(CC(C3)C1)C2)NCc1ccco1` the value was -1% (inactive); for `Oc1ccc(-c2cccc(-c3ccc(O)cc3)c2)cc1`, 2% (inactive); for `CN1CN(C)c2ccc([N+](=O)[O-])c3cccc1c23`, 2.5% (inactive).
Turning to `COc1cccc(NC(=O)c2ccccc2N(Cc2ccccc2)S(C)(=O)=O)c1`, under “at 35 µM”, the inhibition was -8.4% (inactive).
Turning to `CS(=O)(=O)c1sc2nc(-c3ccccc3)cc(-c3ccccc3)c2c1N`, the inhibition (at 35 µM) is 98.5% (active).
Same read-out and setting: for `O=C1CN(C(=O)c2ccccc2F)C(c2ccc(F)cc2)c2cc(F)ccc2N1` (stereo not given) the value was -4.2% (inactive); for `Cc1cc(C)cc(NC(=O)CCN2C(=O)c3ccccc3C2=O)c1`, -1.3% (inactive).
Turning to `Cc1cccc(NC(=O)Nc2nnc(-c3ccccc3)o2)c1`, for the setting “at 35 µM”, the inhibition was -0.2% (inactive).
On the same count and under the same terms, for `COc1ccccc1CCNC(=O)c1c(C)nn(CC(C)C)c1Cl` the value was -10.7% (inactive).
Same read-out and setting: for `Cn1c(=O)n(C)c2cc(C(=O)Nc3ccc4c(c3)OCO4)ccc21` the value was -6.6% (inactive).
With `COc1ccc(/C=C2\SC(=S)N(CCCC(=O)NC3CCCC3)C2=O)cc1OC`, the inhibition (at 35 µM) was 48.7% (inactive).
In the case of `Cc1cc(C(=O)COC(=O)C2CC2)c(C)n1-c1ccc(F)cc1`, the inhibition (at 35 µM) is 4.9% (active) and the inhibition (confirmation average, at 20 µM) was determined as 52.5%.
Turning to `O=S(=O)(Nc1cccc(-n2cnnn2)c1)c1cnc(Cl)c(Cl)c1`, the inhibition (at 35 µM) is -5.5% (inactive).
Still for that read-out and setting: to `Cc1cccc(NC(=O)CN2C(=O)c3ccccc3C2=O)c1C` belongs 9.4% (inactive).
Regarding `CCCNC(=O)CCc1c(C)nc2c(c(C)nn2-c2ccccc2)c1C`, the inhibition (at 35 µM) was -1.8% (inactive).
As for `O=C(N/N=C/c1cccc([N+](=O)[O-])c1)c1ccncc1`, the inhibition (at 35 µM) is 0.8% (inactive).
Turning to `CCN1C(=O)/C(=c2\s/c(=C3\Sc4ccccc4N3C)c(=O)n2C)N(C)C1=S`, the inhibition (at 35 µM) was -3% (inactive).
`Cc1cccc(N2CCN(C(=O)/C=C/c3ccco3)CC2)c1C`: the inhibition is, setting by setting: (at 35 µM) 57.3% (active); (confirmation average, at 20 µM) 101%.
`Cc1ccc(Cc2cnc(N)s2)o1`: the inhibition runs as follows: (at 35 µM) 65.8% (active); (confirmation average, at 20 µM) 93.7%.
`Cc1ccc(C)n1C(Cc1ccccc1)C(=O)O` (stereo not given): the inhibition (at 35 µM) is 83% (active).
On the same count and under the same terms, to `COc1cccc(CC(=O)Nc2nc(-c3ccc(OC)c(OC)c3)cs2)c1` belongs 6.8% (inactive); to `Cc1cc(=O)[nH]c(SCc2cc(Cl)ccc2OC(F)F)n1`, -16.4% (inactive).
`O=C(/C=C/c1ccc2c(c1)OCO2)NCc1ccc(F)cc1`: the inhibition (at 35 µM) is 4.7% (inactive).
For `CCNC(=S)NNC(=O)C1CCN(Cc2ccccc2)CC1`, the inhibition (at 35 µM) was 1.5% (inactive).
Still for that read-out and setting: to `O=C(CCN1C(=O)c2ccccc2C1=O)Nc1cccc(F)c1` belongs 0.6% (inactive).
Still for that read-out and setting: to `Cc1ccc(CN2CCN(c3ncccn3)CC2)c(C)c1` belongs 17.4% (inactive); to `Cc1ccc(CN2CCNC(=O)C2CC(=O)NCc2csc(C(C)C)n2)cc1` (stereo not given), -5.6% (inactive); to `COc1ccccc1CNC(=O)[C@@H]1CCCN1C(=O)[C@@H]1Cc2ccccc2CN1C(=O)OC(C)(C)C`, -6.3% (inactive).
Still for that read-out and setting: for `Cc1ccc(S(=O)(=O)N2CCC(Oc3ccc(-n4cnnn4)cc3)CC2)cc1` the value was 1.6% (inactive).
Take `Cn1c(CCNS(=O)(=O)c2ccc(F)cc2)nnc1SCc1cccnc1`: the inhibition (at 35 µM) was -0.9% (inactive).
The same measure, in the same setting: to `Cc1nc2nc(SCC(=O)NCc3ccco3)nn2c(C)c1Cc1ccccc1` belongs 3.5% (inactive); to `O=C(Nc1ncc2c(n1)CC(c1ccco1)CC2=O)c1ccc(Cl)cc1` (stereo not given), 83.6% (active); to `CN1/C(=C\C(=O)c2oc3ccccc3c2N)C(C)(C)c2ccccc21`, -2.5% (inactive).
Still for that read-out and setting: to `Cn1cccc1C(=O)N1CCc2ccccc2C1` belongs -1.9% (inactive).
Same read-out and setting: to `CCS(=O)(=O)N1CCC(N2CCN(c3ccccc3)CC2)CC1` belongs 7.8% (inactive); to `O=C(Cc1ccccc1)n1nc(-c2ccccc2)nc1NCc1ccco1`, -6.8% (inactive).
For the compound `COc1ccc(Nc2ccc([N+](=O)[O-])cn2)cn1`, the inhibition was 82% (inactive) (at 35 µM) and 20.1% (confirmation average, at 20 µM).
For `Cc1cc(C)n2nc(SCC(N)=O)nc2n1`, the inhibition is, setting by setting: (at 35 µM) -5.6% (active); (confirmation average, at 20 µM) 113%.
With `COc1ccc(CCN(C)C(=O)C23CC4CC(CC(Cl)(C4)C2)C3)cc1OC`, the inhibition (at 35 µM) was -16.6% (inactive).
Take `CCc1nc2cccnc2n1-c1ccc(C(=O)O)cc1`: the inhibition by setting is: (at 35 µM) 91.6% (active); (confirmation average, at 20 µM) 89.8%.
Regarding `Cc1cc(/C=C2/SC(=O)N(CC(=O)N3CCCC3)C2=O)c(C)n1C`, for the setting “at 35 µM”, the inhibition was 8.5% (inactive).
`CCOC(=O)c1sc2nc(CSc3ccccc3)[nH]c(=O)c2c1C`: the inhibition (at 35 µM) is 2.6% (inactive).
As for `O=C(CN1CCC(NC(=O)Nc2ccccc2)CC1)Nc1cccc([N+](=O)[O-])c1`, under “at 35 µM”, the inhibition was -3.5% (inactive).
As to `COC(=O)c1sccc1NC(=O)COc1ccc(Cl)cc1`, the inhibition reads like this: (at 35 µM) -2% (active); (confirmation average, at 20 µM) 90%.
In the case of `COC(=O)c1ccccc1NC(=O)CSc1n[nH]c(-c2ccncc2)n1`, the inhibition (at 35 µM) is 3.3% (inactive).
Consider `O=C(Nc1nnc(SCc2ccccc2)s1)c1ccco1`, for which the inhibition (at 35 µM) was 6% (inactive).
Still for that read-out and setting: to `O=C(N/N=C/c1c(Cl)[nH]c2ccccc12)c1sc2ccccc2c1Cl` belongs -8.2% (inactive).

A word on the inhibition: it is the relative decrease from the control value, in per cent.
